Results from publication PMC8769072, “Proteome‐scale mapping of binding sites in the unstructured regions of the human proteome” (Molecular Systems Biology, 2022).

Molecular target: AP2B1 700-937, P63010
Sequence (P63010 700-937): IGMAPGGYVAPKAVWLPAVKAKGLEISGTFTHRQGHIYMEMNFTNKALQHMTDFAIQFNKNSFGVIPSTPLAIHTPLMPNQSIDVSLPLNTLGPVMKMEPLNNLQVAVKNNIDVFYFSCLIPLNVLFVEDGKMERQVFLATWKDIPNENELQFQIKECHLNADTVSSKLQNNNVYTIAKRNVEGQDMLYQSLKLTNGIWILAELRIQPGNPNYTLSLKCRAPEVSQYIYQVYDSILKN

Selected by phage display, active:
NPGLSWTDWPEPSLLE [PHF7, Q9BWX1] confidence 3
AEPFSSSSPTPLFPWF [KMT2A, Q03164] confidence 2
LNSPAWEASGLHWSSL [GNAS, P84996] confidence 3
AGLGGPVDFSDLPWPL [ARNTL, O00327] confidence 2
NSISEPKGNPLAWQAF confidence 3
TGQDIAPRDSPEWVAF [FRMPD1, Q5SYB0] confidence 3
WTAWEADALFMQRDVY [ZNF532, Q9HCE3] confidence 3
WSHWEDSALPPPSLRP [RHBDD3, Q9Y3P4] confidence 3
SWEAFDSHGQESSGQL [F8A3, P23610] confidence 2
EERLRGWEAFLNAPEA [HTATSF1, O43719] confidence 2
NFADFSQFEVFAASNV [REPS1, Q96D71] confidence 3
FTKVEHWSSFAALPWG [SLC35F4, A4IF30] confidence 2
PEWEVAAPWGSVGPGA [GPR179, Q6PRD1] confidence 2
TVGKNHEWNWAFVAFT [SLC9A2, Q9UBY0] confidence 2
WGEPWGEPSTPATTVD [TNRC6A, Q8NDV7] confidence 2
SANADFANFDAFGQSS [AGFG1, P52594] confidence 3
EPSTTPNNWADFSSTW [ITSN1, Q15811] confidence 4
DPGAMEPWALPTWHSW [TSPOAP1, O95153] confidence 2
VPVWEPQDWQQQLVNI [NTHL1, P78549] confidence 3
PWVPNWELGEPPGNAP [ZNF831, Q5JPB2] confidence 3
WDVPAWESTQHPWPVA [ZNF786, Q8N393] confidence 4
TESWMSPLAWLEKGVN [SPAG5, Q96R06] confidence 2
ITAWEAGWNVTNAIQG [SLC32A1, Q9H598] confidence 3
DSDGHTDAFVAYFADG [BBS5, Q8N3I7] confidence 2
MSGWAEGPRMLSWAPF [TSPO2, Q5TGU0] confidence 3
VAAGWWAFAPPALQVL [SLCO4A1, Q96BD0] confidence 2
ELLTVPDGWKEPAFSK [KRR1, Q13601] confidence 3
PWTAFPKPSNSQPTSP [CGNL1, Q0VF96] confidence 3
EWLYGGPWDVHVHSDL [FIP1L1, Q6UN15] confidence 2
ASSPVNWAAPWANAMN [TEX13C, A0A0J9YWL9] confidence 3
EKSPTDWALFTYEGNS [DBNL, Q9UJU6] confidence 2
SWAAFGDQQATESHHR [AFTPH, Q6ULP2] confidence 3
ESFGGGFADFSTLSKV [EPS15, P42566] confidence 3
RGVEWAAFGRDLFLAS [ELP2, Q6IA86] confidence 3
SQEDWTTFTHDRIRQL [INPPL1, O15357] confidence 2
WPASWGFPDASSTVPS [Q96NJ1] confidence 2
HERDPWYSWDQPGLRL [NDUFB8, O95169] confidence 3
TQAQAALNFGWAFSWL [C12orf71, A8MTZ7] confidence 2
APPFPQSTFTPWASWV [SPATA31E1, Q6ZUB1] confidence 3
FDWSSFKPMGFEVSFL [ZNF292, O60281] confidence 2
LSHLGQVEPVPWADAF [ANKRD11, Q6UB99] confidence 2
EATEEGWASFSAELSH [OBSCN, Q5VST9] confidence 4
MGGAAASWAGWAVTGV [SCYL1, Q96KG9] confidence 3
WQAFESQPAAPAVPMN confidence 2

Molecular target: ANKRA2 142-313, Q9H9E1
Sequence (Q9H9E1 142-313): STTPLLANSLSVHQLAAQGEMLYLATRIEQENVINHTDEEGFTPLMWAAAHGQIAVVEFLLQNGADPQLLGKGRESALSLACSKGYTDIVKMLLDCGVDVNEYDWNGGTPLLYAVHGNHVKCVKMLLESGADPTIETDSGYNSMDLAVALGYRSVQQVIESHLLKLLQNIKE

Selected by phage display, active:
PGTLLPTPGLPQFPSA [OTP, Q5XKR4] confidence 2
EEEMEVPVLPKISLPI [NUP153, P49790] confidence 2
AAKPSLPALDPMSMLF [TSHZ3, Q63HK5] confidence 3
DSALSLPPLSLPHPHP [NTM-AS1, Q6ZSK4] confidence 3
VELPALPSLPTLPTLP [PRX, Q9BXM0] confidence 2
YTSPSLPNISLGLQAT [HDAC5, Q9UQL6] confidence 4
SMLKLPDLPQNSVKLQ [KIAA0586, Q9BVV6] confidence 3
LPNLPNLNLNLPAPHI [GORASP2, Q9H8Y8] confidence 2
VGLPLPPTLPSLIPFI [SALL1, Q9NSC2] confidence 2
EKPVPTLPQFTMGPNV [EFNA3, P52797] confidence 3
ALLLPDLSLHVPPGGA [ZNF513, Q8N8E2] confidence 2
MPPSQLQLPTLPLVMV [FOXP3, Q9BZS1] confidence 2
PQPKLPYLPTFPFSMP [NOBOX, O60393] confidence 2
VFPRPVLPSLTVSRVI [C16orf46, Q6P387] confidence 4
QASLQAMSLPELSGAL [ANKS3, Q6ZW76] confidence 2
AESSQAVMSLPKLQQV [ZNF362, Q5T0B9] confidence 4
MSARPSLPPLPAKPAG [SERTAD4-AS1, Q5TG53] confidence 2
NLRLPSLDEQVIPARL [Q5PR19] confidence 2
